Rows were chosen to be rich in hits. Some 19% of all compounds tested hit in one or more screens of this group.
DT40 TDP1 CPT: growth inhibition of DT40 Tdp1-/-;hTDP1 cells with camptothecin (screen for TDP1 inhibitors) | 12% of 420,000 active | AID 686979 | chicken DT40 Tdp1-/-;hTDP1 cells + 20 nM CPT, ATP luminescence, 48 h | Potency, µM (highest dose often 46.2 µM), for the others: at the highest dose activity change, negative = growth inhibition, actives largely listed as inhibitors; note: potency is the fitted concentration of half-maximal effect; nearly all actives have a fitted effect of over 55% in size
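Cell growth measured by CellTiter-Glo luminescence after a minimum 48 h, 37 C compound exposure with 20 nM CPT in Tdp1-knockout DT40 cells stably expressing hTDP1, seeded 400/well; qHTS titration format.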
TDP1 cell noCPT: qHTS for Inhibitors of human tyrosyl-DNA phosphodiesterase 1 (TDP1): qHTS in cells in absence of CPT; DT40 Tdp1-/- hTDP1 cells, no CPT, ATP luminescence, 48 h; AID 686978, 2013; 15% of 420,000 active; Potency, µM (highest dose often 46.2 µM), without a hit: at the highest dose activity change, negative = growth inhibition, most hits filed as inhibitors; note: potency is the fitted concentration of half-maximal effect; nearly all actives have a fitted effect of over 55% in size
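Stably hTDP1-transfected Tdp1-null chicken DT40 cells were treated with library compounds minus camptothecin and grown for at least 48 hr at 37 °C, after which cellular ATP was quantified by luminescence.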
HT1080 IDH1KD tx: kills HT-1080 cells with IDH1 knockdown; 2% of 360,000 active; HT-1080 IDH1 knockdown viability, ATP luminescence, 48 h; Potency, µM (top dose mostly 46.1 µM), for the others: at the top dose activity, negative = toxicity, actives largely listed as cytotoxic;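 note: potency is the fitted concentration of half-maximal effect; 0% = DMSO wells and -100% = cell-free medium wells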
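IDH1KD HT-1080 cells, 750/well, RPMI + 5% FBS; compound pinned after 2 h settling; 48 h, 37 °C; CellTiter-Glo luminescence; % activity normalised to DMSO and no-cell wells; curves fitted, classed by r2 and efficacy.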
HT1080-NT tox: kills 2HG-producing HT-1080-NT fibrosarcoma cells. HT-1080-NT fibrosarcoma viability, CellTiter-Glo ATP luminescence, 48 h. Potency, µM (doses to about 46.1 µM), inactives show at the highest dose activity, negative = less viability, usual class: cytotoxic. 1.6% of 360,000 active;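 note: NT is the 2HG producing partner of a matched IDH1 knockdown line; potency is the fitted concentration of half-maximal effect; 0% = DMSO-treated cells and -100% = media-only wells without cells; nearly all actives have a fitted effect of over 55% in size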
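Fibrosarcoma NT cells, 750 per well in 5% FBS RPMI, were exposed to compound for 48 hours. Viability: CellTiter-Glo luminescence.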
IL-1B inflam inh: blocks inflammasome-driven IL-1 beta release; THP-1 LPS/ATP IL-1B secretion, AlphaLISA, 16 h; active compounds read low; activity change, % at 57.5 µM; 4.7% of 360,000 active; in the data active = activity change below about -50%; inconclusive = mostly about -30% to -49%
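THP-1 cells pretreated 1 hr with compounds (up to 57.5 uM final), then stimulated with LPS (250 ng/mL final) plus ATP (1.25 mM final); secreted IL-1B measured by AlphaLISA after 16 hr, decreased signal indicating inhibition.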
* hit, by the source's call; ? = inconclusive; . = not tested or not shown; [ ] = remark or other dose. Unless noted, calls come from the whole dose curve; as a rule, active = well fitted curve in the direction sought with a large enough effect; inconclusive = small, poorly fitted or top-dose-only effect, or another doubt; inactive = no such curve, though single readings can be large; an effect the other way counts as inactive or inconclusive. Unless noted, % is set by controls: 0 for no effect and ±100 for the full control effect.

SMILES	DT40 TDP1 CPT	TDP1 cell noCPT	HT1080 IDH1KD tx	HT1080-NT tox	IL-1B inflam inh
CCn1c(N2CCN(CC(=O)c3ccc(OC)cc3)CC2)nc2ccccc21	-6%	-14%	-1%	-5%	-16
CC(C)NC(=O)c1ccccc1NS(=O)(=O)c1ccc(Br)s1	?	21µM*	-29%	?	21
O=C(CN1CCN(c2cccc(C(F)(F)F)c2)CC1)N(C1CCCC1)C1CCS(=O)(=O)C1 (configuration not stated)	?	?	4%	4%	8
Cc1ccccc1CNC(=O)c1ccc(CSc2nc3cccnc3n2Cc2ccccc2)cc1	?	13µM*	.	.	.
On1onc2c3cc(-c4ccccc4)nc3ccc21	2.9µM*	5.2µM*	?	-24%	-14
O=C(/C=C/c1ccccc1F)c1cccc([N+](=O)[O-])c1	?	21µM*	-25%	-13%	-9
O=C(NCC1CCCO1)c1ccc(COc2ccccc2Br)cc1 (configuration not stated)	?	?	-24%	?	?
CCn1c(/C=C/c2ccccc2)nc2ccccc21	?	26µM*	?	?	-8
CC(C)=CCC[C@H](C)C[C@@H]1Cc2[nH][nH]c(=O)c2[C@@H](c2ccc(F)cc2)O1	?	?	-28%	-30%	-17
Cc1ccc(-c2nnc3c(C(F)(F)F)nc4ccccc4n23)cc1	21µM*	21µM*	12%	4%	-26
CN1CCN(C(c2ccc(Br)cc2)c2cc(Cl)c3cccnc3c2O)CC1 (configuration not stated)	16µM*	15µM*	?	?	-106*
Cc1onc(-c2ccccc2)c1C(=O)NCCSCc1ccco1	-15%	?	1%	4%	-15
COc1ccccc1/C=N/NC(=O)c1csc(C)c1C	7%	-8%	21%	17%	-5
Cc1cccc(NC(=O)CCC(=O)OCC(=O)c2ccc(Oc3ccc([N+](=O)[O-])cc3)cc2)c1	21µM*	?	-10%	-6%	15
COc1cccc(OC)c1C(=O)Nc1cc(C)nn1-c1nc2ccccc2[nH]1	16µM*	9.2µM*	0%	6%	14
COc1ccc(OC)c(NC(=O)Cn2cc(C=O)c3ccccc32)c1	?	?	-11%	-19%	46
C=CCn1ccc(=O)nc1SC	-24%	-7%	4%	1%	-1
CCS(=O)(=O)c1c(Nc2ccc(F)c(Cl)c2)sc(C(=O)c2ccccc2)c1N	-19%	?	.	.	.
COc1ccc(OC)c2c1C(=O)C(Cl)=C(Cl)C2=O	0.23µM*	0.41µM*	3.3µM*	?	-117*
C[C@@H]1O[C@H](CCc2cccc(Cl)c2)CC2=C1C(=O)OC(C)(C)O2	1.6µM*	2.9µM*	-15%	-10%	7
O=C1c2cccc3c([N+](=O)[O-])ccc(c23)C(=O)N1CCc1ccccn1	13µM*	5.2µM*	-16%	2%	-21
COc1ccc(CNc2nc3ccccc3n2C(C)C)c(O)c1	?	?	-8%	-4%	?
COc1ccc(C(C(=O)NC(C)(C)C)N(C(=O)CCC(=O)Nc2cc(C)on2)c2c(C)cccc2C)cc1 (configuration not stated)	-16%	-16%	7%	26%	-8
Cc1ccc(C)c(NC(=O)C(Sc2nnc(-c3cccs3)o2)c2ccccc2)c1 (configuration not stated)	3%	-1%	16%	11%	16
O=C1NC2(CCCC2)C(=O)N1CC(=O)N(Cc1ccccc1)c1ccccc1	-14%	?	14%	-1%	0
SMILES	DT40 TDP1 CPT	TDP1 cell noCPT	HT1080 IDH1KD tx	HT1080-NT tox	IL-1B inflam inh
COCCN1C[C@@H](CO)O[C@@H](n2cnc3c(N4CCN(c5ccccc5)CC4)ncnc32)C1	-17%	?	?	8%	34
Cc1cc(C)cc(Cn2cc(CN3CC(N4CCN(CCO)CC4)CS3(=O)=O)nn2)c1 (configuration not stated)	-2%	-2%	3%	-1%	3
CCN(CC(=O)Nc1cc(Cl)ccc1C)C(=O)c1nc2nc(C)cc(C)n2n1	-13%	-7%	-4%	-6%	14
COc1cc(N(C)C)ccc1[C@]1(O)C(=O)N(C)c2ccc(Br)cc21	-26%	?	-1%	-13%	-9
COc1ccccc1CN(C)C(=O)COC(=O)c1cc(C)oc1C	-21%	?	8%	11%	-18
COc1ccc(OC[C@@H](O)CNC(=O)c2cccc3c2C(=O)c2ccc(-c4ccc(F)cc4OCc4ccccc4)cc2S3(=O)=O)cc1	7.3µM*	10µM*	-3%	-4%	-17
CC(C)CN(C(=O)CSc1nn(-c2ccc(Cl)cc2)c(=S)s1)C1CCS(=O)(=O)C1 (configuration not stated)	?	18µM*	-17%	-10%	-14
CCOC(=O)C1=Nc2ccccc2C1=[N+]=[N-]	4.6µM*	7.3µM*	?	-25%	-71*
CN(C)CCN(Cc1ccccc1)C(c1cc2ccccc2o1)c1nnnn1C(C)(C)C (configuration not stated)	16µM*	?	?	?	-54*
CCCC1=Nc2cc(C(=O)NCCCOC(C)C)ccc2Sc2ccccc21	4.6µM*	4.1µM*	18µM*	12µM*	41
C[C@H]1CN=C(N(C)C)N1CCCCc1ccccc1	?	15µM*	-11%	-6%	12
N#Cc1c(Nc2ccccc2)sc(C(=O)c2ccc(F)cc2)c1N	-22%	?	-11%	-13%	13
Cc1c(C(=O)NCc2ccccc2Cl)cccc1-n1cnc2cccnc21	18µM*	23µM*	.	.	.
O=C(NCCc1csc(-c2ccc(Cl)cc2)n1)c1ccco1	?	15µM*	?	?	-23
COc1ccc(C2CC3(CC(C)(C)NC(=S)N3)Oc3cc(O)cc(C)c32)cc1 (configuration not stated)	9.2µM*	8.2µM*	4%	6%	-1

Bioassay records: PubChem, National Center for Advancing Translational Sciences (NCATS)
